Source: ChEMBL document CHEMBL1961873, “Compounds: GSK PKIS; Assays: Nanosyn kinase panel” (2012)

Experiments:
[1] = molecular target: Mitogen-activated protein kinase 3 (Homo sapiens) (UniProt P27361); details: at 1 µM;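 further: values are mean percent inhibition of MAPK3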
[2] = molecular target: SRSF protein kinase 3 (Homo sapiens) (UniProt Q9UPE1); details: at 0.1 µM
[3] = molecular target: SRSF protein kinase 3 (Homo sapiens) (UniProt Q9UPE1); details: at 1 µM
[4] = molecular target: Mitogen-activated protein kinase 14 (Homo sapiens) (UniProt Q16539); details: at 0.1 µM
Sequence of Mitogen-activated protein kinase 14 (Homo sapiens) (Q16539 whole entry): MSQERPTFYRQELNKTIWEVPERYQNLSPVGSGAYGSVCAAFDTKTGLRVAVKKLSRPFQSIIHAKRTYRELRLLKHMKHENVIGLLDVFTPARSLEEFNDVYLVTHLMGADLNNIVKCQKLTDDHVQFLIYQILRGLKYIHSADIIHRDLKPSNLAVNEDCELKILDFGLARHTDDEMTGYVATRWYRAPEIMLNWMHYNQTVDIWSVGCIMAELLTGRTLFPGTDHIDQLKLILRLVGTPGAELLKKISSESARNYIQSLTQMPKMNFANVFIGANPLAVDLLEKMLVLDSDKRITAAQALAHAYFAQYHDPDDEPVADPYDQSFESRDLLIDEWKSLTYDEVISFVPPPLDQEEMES

[5] = molecular target: Mitogen-activated protein kinase 14 (Homo sapiens) (UniProt Q16539); details: at 1 µM
[6] = molecular target: Mitogen-activated protein kinase 11 (Homo sapiens) (UniProt Q15759); details: at 0.1 µM
Sequence of Mitogen-activated protein kinase 11 (Homo sapiens) (Q15759 whole entry): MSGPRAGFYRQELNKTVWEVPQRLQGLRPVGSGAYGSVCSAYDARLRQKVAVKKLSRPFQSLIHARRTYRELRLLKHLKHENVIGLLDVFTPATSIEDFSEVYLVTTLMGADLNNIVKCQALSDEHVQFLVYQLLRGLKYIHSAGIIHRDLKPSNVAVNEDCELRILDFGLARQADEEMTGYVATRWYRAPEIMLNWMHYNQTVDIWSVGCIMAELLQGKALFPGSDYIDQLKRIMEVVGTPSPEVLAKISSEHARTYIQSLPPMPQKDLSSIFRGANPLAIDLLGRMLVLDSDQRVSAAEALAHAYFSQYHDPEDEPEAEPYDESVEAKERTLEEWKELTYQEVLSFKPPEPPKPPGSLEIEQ

[7] = molecular target: Mitogen-activated protein kinase 11 (Homo sapiens) (UniProt Q15759); details: at 1 µM
[8] = molecular target: T1, Mitogen-activated protein kinase 13 (Homo sapiens) (UniProt O15264); details: at 0.1 µM
T1 sequence (whole entry): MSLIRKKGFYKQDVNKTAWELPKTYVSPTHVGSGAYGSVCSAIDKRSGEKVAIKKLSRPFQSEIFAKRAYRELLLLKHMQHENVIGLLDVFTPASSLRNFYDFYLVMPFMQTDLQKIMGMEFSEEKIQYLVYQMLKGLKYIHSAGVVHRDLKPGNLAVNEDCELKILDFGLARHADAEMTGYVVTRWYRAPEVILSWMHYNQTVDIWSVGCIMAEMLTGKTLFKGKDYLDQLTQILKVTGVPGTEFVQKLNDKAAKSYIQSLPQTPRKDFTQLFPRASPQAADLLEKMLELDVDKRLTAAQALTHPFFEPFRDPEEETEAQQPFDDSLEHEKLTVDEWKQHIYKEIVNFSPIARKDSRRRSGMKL

[9] = molecular target: T1, Mitogen-activated protein kinase 13 (Homo sapiens); details: at 1 µM
[10] = molecular target: T2, Mitogen-activated protein kinase 12 (Homo sapiens) (UniProt P53778); details: at 0.1 µM
T2 sequence (whole entry): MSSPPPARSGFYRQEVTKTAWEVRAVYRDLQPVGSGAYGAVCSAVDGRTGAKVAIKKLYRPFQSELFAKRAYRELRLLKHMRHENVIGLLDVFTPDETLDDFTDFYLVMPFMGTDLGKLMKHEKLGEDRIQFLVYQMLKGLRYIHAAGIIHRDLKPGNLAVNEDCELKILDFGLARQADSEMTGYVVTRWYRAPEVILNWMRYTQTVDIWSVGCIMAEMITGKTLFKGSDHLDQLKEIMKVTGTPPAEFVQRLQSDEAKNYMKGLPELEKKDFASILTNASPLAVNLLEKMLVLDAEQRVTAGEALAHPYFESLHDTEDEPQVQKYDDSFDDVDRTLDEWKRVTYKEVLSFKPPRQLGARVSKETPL

[11] = molecular target: T2, Mitogen-activated protein kinase 12 (Homo sapiens); details: at 1 µM
[12] = molecular target: SRSF protein kinase 1 (Homo sapiens) (UniProt Q96SB4); details: at 0.1 µM
Sequence of SRSF protein kinase 1 (Homo sapiens) (Q96SB4 whole entry, canonical isoform): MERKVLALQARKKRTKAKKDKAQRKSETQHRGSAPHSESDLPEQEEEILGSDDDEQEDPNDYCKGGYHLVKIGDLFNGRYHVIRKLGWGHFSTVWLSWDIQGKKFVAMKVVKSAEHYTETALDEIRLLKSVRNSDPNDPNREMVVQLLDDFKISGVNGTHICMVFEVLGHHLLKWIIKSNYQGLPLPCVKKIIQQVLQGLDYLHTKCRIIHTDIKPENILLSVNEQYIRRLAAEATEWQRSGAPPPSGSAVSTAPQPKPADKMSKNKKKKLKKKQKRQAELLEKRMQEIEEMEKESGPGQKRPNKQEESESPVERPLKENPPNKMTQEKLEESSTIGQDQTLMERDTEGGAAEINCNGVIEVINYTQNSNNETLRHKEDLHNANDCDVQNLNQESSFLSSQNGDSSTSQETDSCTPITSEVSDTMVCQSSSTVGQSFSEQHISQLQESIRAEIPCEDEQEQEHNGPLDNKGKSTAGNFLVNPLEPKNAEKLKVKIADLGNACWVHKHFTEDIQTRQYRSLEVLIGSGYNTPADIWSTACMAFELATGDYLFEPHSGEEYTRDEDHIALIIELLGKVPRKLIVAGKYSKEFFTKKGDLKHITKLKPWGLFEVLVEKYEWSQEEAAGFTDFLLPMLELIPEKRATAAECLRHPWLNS

[13] = molecular target: SRSF protein kinase 1 (Homo sapiens) (UniProt Q96SB4); details: at 1 µM
[14] = molecular target: Phosphatidylinositol 4,5-bisphosphate 3-kinase catalytic subunit alpha isoform (Homo sapiens) (UniProt P42336); details: at 0.1 µM
Sequence of Phosphatidylinositol 4,5-bisphosphate 3-kinase catalytic subunit alpha isoform (Homo sapiens) (P42336 whole entry, canonical isoform): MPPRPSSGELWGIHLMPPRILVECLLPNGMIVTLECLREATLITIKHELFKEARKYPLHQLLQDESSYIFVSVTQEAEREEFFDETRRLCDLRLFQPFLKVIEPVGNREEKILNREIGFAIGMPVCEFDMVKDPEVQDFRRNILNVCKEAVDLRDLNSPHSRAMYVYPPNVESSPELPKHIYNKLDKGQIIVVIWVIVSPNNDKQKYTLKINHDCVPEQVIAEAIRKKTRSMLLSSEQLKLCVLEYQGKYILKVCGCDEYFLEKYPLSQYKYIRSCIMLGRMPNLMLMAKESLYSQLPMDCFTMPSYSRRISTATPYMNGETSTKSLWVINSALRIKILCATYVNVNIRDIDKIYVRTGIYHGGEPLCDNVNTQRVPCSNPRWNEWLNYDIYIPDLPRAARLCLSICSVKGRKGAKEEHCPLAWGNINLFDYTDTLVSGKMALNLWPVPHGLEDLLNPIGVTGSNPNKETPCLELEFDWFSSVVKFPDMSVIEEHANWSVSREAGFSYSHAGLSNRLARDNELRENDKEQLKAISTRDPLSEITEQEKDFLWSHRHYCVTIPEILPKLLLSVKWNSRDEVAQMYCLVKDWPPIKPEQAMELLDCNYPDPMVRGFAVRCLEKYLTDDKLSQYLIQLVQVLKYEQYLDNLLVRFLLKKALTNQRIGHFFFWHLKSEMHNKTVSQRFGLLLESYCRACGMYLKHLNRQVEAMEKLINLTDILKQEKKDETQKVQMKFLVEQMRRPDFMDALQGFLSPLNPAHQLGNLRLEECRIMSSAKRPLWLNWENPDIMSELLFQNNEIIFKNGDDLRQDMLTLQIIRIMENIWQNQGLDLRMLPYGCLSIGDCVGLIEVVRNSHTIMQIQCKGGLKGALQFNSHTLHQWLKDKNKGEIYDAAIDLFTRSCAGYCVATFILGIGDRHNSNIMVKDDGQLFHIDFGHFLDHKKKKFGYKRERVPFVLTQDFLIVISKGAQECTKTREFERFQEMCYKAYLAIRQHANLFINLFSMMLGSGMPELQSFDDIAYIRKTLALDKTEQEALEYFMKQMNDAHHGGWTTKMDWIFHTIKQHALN

[15] = molecular target: Phosphatidylinositol 4,5-bisphosphate 3-kinase catalytic subunit alpha isoform (Homo sapiens) (UniProt P42336); details: at 1 µM
[16] = molecular target: T3, Phosphatidylinositol 4,5-bisphosphate 3-kinase catalytic subunit delta isoform (Homo sapiens) (UniProt O00329); details: at 0.1 µM
T3 sequence (whole entry): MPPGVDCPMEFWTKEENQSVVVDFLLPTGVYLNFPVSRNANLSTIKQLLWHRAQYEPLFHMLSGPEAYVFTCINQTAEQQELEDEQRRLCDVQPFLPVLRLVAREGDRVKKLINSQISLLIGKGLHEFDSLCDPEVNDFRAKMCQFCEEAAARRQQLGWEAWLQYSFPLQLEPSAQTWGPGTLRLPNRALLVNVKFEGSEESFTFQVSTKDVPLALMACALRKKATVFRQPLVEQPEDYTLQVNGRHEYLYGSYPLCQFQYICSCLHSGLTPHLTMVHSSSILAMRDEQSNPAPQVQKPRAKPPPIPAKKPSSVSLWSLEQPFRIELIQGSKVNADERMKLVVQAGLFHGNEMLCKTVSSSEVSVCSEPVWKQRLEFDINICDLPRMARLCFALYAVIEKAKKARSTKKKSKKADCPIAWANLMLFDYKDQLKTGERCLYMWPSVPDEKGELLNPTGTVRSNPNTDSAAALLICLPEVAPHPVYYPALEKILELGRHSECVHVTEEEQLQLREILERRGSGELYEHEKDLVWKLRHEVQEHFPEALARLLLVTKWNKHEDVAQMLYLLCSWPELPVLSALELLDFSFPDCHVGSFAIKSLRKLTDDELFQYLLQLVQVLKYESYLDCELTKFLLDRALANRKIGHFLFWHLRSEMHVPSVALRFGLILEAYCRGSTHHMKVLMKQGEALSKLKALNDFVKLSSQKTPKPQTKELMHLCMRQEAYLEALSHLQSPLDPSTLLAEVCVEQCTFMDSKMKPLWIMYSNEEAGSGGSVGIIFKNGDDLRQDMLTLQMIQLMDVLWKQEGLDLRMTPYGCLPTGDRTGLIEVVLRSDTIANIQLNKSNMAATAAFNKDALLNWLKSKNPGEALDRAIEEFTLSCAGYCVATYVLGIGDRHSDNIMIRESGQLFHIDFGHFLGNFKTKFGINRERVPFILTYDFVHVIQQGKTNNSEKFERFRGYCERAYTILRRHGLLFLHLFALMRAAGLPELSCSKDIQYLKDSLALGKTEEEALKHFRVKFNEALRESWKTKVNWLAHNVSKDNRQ

[17] = molecular target: T3, Phosphatidylinositol 4,5-bisphosphate 3-kinase catalytic subunit delta isoform (Homo sapiens); details: at 1 µM
[18] = molecular target: Phosphatidylinositol 4-kinase beta (Homo sapiens) (UniProt Q9UBF8); details: at 0.1 µM
Sequence of Phosphatidylinositol 4-kinase beta (Homo sapiens) (Q9UBF8 2-816 limits assumed): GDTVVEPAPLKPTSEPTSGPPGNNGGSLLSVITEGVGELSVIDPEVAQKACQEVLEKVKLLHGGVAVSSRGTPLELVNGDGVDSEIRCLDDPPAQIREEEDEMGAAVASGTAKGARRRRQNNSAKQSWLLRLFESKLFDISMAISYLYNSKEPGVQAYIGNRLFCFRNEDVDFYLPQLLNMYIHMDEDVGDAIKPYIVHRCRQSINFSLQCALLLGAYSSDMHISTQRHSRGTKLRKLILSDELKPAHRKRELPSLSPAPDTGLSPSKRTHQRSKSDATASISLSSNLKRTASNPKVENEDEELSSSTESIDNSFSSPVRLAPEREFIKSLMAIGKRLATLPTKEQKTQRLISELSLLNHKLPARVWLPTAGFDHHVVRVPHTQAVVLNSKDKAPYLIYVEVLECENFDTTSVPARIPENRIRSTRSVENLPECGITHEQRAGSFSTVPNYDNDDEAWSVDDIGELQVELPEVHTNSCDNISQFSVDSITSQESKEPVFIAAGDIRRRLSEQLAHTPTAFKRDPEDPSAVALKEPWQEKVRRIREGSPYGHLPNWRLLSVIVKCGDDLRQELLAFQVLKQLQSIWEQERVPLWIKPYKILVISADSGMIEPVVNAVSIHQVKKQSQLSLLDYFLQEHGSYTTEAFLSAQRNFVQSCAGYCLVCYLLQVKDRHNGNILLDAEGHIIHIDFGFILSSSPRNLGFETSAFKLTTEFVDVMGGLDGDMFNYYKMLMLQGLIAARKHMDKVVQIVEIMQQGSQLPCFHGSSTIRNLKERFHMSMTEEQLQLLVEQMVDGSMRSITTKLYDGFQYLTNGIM

[19] = molecular target: Phosphatidylinositol 4-kinase beta (Homo sapiens) (UniProt Q9UBF8); details: at 1 µM
[20] = molecular target: Sphingosine kinase 1 (Homo sapiens) (UniProt Q9NYA1); details: at 0.1 µM;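 further: mean percent inhibition of SPHK1 activity, measured within the GSK PKIS screening panel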
Sequence of Sphingosine kinase 1 (Homo sapiens) (Q9NYA1 whole entry): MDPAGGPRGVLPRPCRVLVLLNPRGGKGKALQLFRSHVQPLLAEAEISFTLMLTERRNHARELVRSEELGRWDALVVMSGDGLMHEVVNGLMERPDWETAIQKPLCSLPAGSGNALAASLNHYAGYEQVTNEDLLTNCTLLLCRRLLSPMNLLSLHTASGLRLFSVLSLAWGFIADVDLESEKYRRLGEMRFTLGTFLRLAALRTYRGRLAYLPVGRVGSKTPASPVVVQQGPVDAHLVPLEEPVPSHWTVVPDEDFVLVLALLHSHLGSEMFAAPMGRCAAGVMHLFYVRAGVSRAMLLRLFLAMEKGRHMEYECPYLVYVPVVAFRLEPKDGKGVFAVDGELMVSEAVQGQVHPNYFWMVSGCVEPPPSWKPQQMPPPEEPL

Sequence of SRSF protein kinase 3 (Homo sapiens) (Q9UPE1 whole entry): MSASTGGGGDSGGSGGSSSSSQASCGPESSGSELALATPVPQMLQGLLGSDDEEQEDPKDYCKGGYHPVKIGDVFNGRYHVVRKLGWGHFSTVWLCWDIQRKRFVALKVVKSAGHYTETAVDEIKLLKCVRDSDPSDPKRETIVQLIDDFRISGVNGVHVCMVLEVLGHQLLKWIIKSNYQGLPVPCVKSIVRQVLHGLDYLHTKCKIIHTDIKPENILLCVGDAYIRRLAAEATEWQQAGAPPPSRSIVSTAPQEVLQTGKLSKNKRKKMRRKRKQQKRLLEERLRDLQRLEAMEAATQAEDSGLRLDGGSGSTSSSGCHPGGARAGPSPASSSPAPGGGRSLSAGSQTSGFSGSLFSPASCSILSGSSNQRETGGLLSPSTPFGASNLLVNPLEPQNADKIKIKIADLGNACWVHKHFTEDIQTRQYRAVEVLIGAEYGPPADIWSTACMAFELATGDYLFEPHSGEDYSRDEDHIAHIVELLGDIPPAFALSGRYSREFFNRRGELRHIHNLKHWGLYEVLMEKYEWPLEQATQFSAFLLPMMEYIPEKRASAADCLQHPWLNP
Sequence of Mitogen-activated protein kinase 3 (Homo sapiens) (P27361 whole entry): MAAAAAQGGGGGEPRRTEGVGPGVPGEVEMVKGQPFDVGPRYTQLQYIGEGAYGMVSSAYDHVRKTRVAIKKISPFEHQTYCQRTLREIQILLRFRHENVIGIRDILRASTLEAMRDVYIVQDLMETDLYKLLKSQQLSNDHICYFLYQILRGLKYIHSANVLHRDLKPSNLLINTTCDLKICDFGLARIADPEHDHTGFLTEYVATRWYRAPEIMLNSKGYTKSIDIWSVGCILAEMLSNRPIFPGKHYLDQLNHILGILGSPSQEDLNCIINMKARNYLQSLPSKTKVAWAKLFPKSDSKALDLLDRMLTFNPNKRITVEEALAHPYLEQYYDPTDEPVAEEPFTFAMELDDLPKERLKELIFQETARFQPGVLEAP

SMILES	inhibition [1] [%]	inhibition [2] [%]	inhibition [3] [%]	inhibition [4] [%]	inhibition [5] [%]	inhibition [6] [%]	inhibition [7] [%]	inhibition [8] [%]	inhibition [9] [%]	inhibition [10] [%]	inhibition [11] [%]	inhibition [12] [%]	inhibition [13] [%]	inhibition [14] [%]	inhibition [15] [%]	inhibition [16] [%]	inhibition [17] [%]	inhibition [18] [%]	inhibition [19] [%]	inhibition [20] [%]
COc1cc2ncn(-c3cc(OCc4ccccc4S(C)(=O)=O)c(C#N)s3)c2cc1OC	4.78	0.72	1.49	4.48	8.47	2.79	6.97	1.05	3.85	0.36	2.63	-1.91	-1.66	3.16	3.95	2.67	3.41	-5.13	-1.46	0.08
NS(=O)(=O)c1cccc(Nc2cc(-c3ccc(F)cc3)n[nH]2)c1	3.77	-0.26	3.28	1.56	7.1	1.06	5.29	2.2	2.89	-0.78	1.49	-1.05	3.13	1.31	3.66	-0.13	0.5	2.18	0.88	0.58
O=C1Nc2ccc(-c3cccnc3)cc2C1=Cc1cc(Br)c(O)c(Br)c1	1.77	1.44	1.95	5.87	7.67	1.48	1.36	1.39	3.3	2.25	2.31	-1.92	-2.45	11.3	55.5	-8.03	-3.91	35.2	77.7	5.72
Cc1ccc(C(=O)NC2CC2)cc1-c1ccc2[nH]ncc2c1	-2.12	2.03	-0.89	3.93	52.8	4.23	28.2	-4.94	-5.34	-3.26	-1.96	-0.04	1.22	-3.9	-3.53	-1.94	-0.26	4.33	-2.52	-0.6
NS(=O)(=O)c1ccc(Nc2cc(-c3cccc(O)c3)n[nH]2)cc1	3.73	0.13	-0.83	4.9	9.21	7.39	9.77	2.03	7.23	3.84	3.15	-3.05	-2.8	4.26	7.56	2.48	4.98	-1.18	-1.14	1.67
CCn1c(-c2nonc2N)nc2c(C#CC(C)(C)O)nc(OCCNC)cc21	4.08	0.05	-0.46	6.16	7.38	2.05	2.15	4.59	5.13	3.83	6.39	-3.96	-2.97	5.21	4.34	1.6	1.55	-2.53	3.94	-1.43
Nc1nccc(C#Cc2cncnc2Nc2ccc(OCc3cccc(F)c3)c(Cl)c2)n1	1.04	0.77	-0.42	2.98	7.42	0.46	4.43	1.14	4.65	0.02	3.22	-1.73	-2.48	2.82	4.72	1.22	4.71	-2.78	-0.63	-2.09
